Results from PubChem BioAssay (Tox21).
Records with an inconclusive call do not appear. Values without a mark were called inactive. Activity calls are given as the source filed them. The call rests on the fitted dose curve; in most records, active means well fitted cell-killing curve with a large enough effect in the repeat runs; inconclusive means weak or mixed curves, or effect the other way; inactive means flat fitted curve, though single readings scatter.

assay: qHTS assay to identify small molecule antagonists of the constitutive androstane receptor (CAR) signaling pathway - cell viability counter screen (AID 1224837); conditions: HepG2-CYP2B6-hCAR viability, CellTiter-Fluor, 23 h, co-treated with 50 nM CITCO; series mostly up to 92.4 µM; activity change, negative = cytotoxicity: at the top concentration; further: nearly all actives have a fitted effect of over 45% in size
Text: National Center for Advancing Translational Sciences [NCATS]
NIH Chemical Genomics Center [NCGC]
U.S. Environmental Protection Agency [EPA]
National Institutes of Environmental Health Sciences [NIEHS]
National Toxicology Program [NTP]
U.S. Food and Drug Administration [FDA]
The constitutive androstane receptor (CAR) is a nuclear receptor which regulates multiple drug metabolizing enzymes (DMEs) and transporters. Activating CAR will generally increase the transcription and subsequent translation of CYP2B6 and CYP3A4. These two DMEs represent about 50% of the drug metabolizing potential in the body. When CAR is deactivated, the metabolizing potential in the body will decrease, subsequently increasing the toxicity in the body or lowering the therapeutic potential of a pro-drug. Recently, there have also been studies performed indicating CARs role in energy metabolism and cancer therapy. Therefore, inhibiting CARs activity could have a potential effect on diabetes and cancer. Identifying environmental toxins and compounds which modulate CAR, through the use of the Tox21 10K compound collection, will be an important step in determining the toxicity and potential therapeutic effects these factors will have on the human body. To differentiate true CAR antagonists from cytotoxic substances, the assay is multiplexed with a cell viability assay.
Tox21 Assay Protocol Summary:
A double-stable (hCAR and CYP2B6-2.2kb) transfected cell line, derived from human hepatoma (HepG2) cells, was utilized for the duration of the quantitative high-throughput screens. The HepG2-CYP2B6-hCAR cells were dispensed at 2500 cells/4 uL/well in 1536-well white solid bottom plates using a Multidrop Combi. After the assay plates were incubated at 37 C/5% CO2 for 4 hrs, 23 nL of compounds at 15 concentrations (from 5-48 columns) or positive control (from 1 to 4 columns) were transferred to the assay plates using a Pintool station. One uL of CITCO (final concentration = 50 nM) was added, using a Flying Reagent Dispenser, inside each well. After a 23 hr incubation period at 37 C/5% CO2, 1 uL of CellTiter-Fluor reagent was added into each well of the assay plates using a Flying Reagent Dispenser. The fluorescence intensity in the plates was then measured using a ViewLux plate reader.
On the % scale 0 is the no-effect control and ±100 the full control effect; potency means the concentration at half of the fitted maximal effect.

SMILES	activity change, negative = cytotoxicity	Potency
O=C(c1ccccc1)c1cc(Cl)ccc1O	-9.36%	
CCCCNc1c(C(=O)OCC)c(C)nc2c1cnn2CC	7.22% [at 42.5 µM]	
[O]=[Zr]	10.7%	
CCCCC(CC)COC(=O)c1ccc(O)cc1 (stereo not given)		inactive
CCN(CC)CCCN(c1ccccc1)C1Cc2ccccc2C1	-19.9% [at 42.5 µM]	
CC(C)(C)CC(C)(C)c1ccccc1O	0.124%	
O=C1c2c(O)ccc([N+](=O)[O-])c2C(=O)c2c([N+](=O)[O-])ccc(O)c21		24.1 µM (active)
CO[Si](CCCNCCNCCN)(OC)OC	-0.293%	
CCCCCCCCCCCCCCCCCO	8.93% [at 19 µM]	
C[C@]12CC[C@H]3C(=CCc4cc(O)ccc43)[C@@H]1CCC2=O	-4.42%	
Cc1ccc(-n2[nH]c(C)c(N=Nc3cccc(-c4cccc(C(=O)O)c4)c3O)c2=O)cc1C	0.842% [at 42.5 µM]	
CCC(=O)OCCc1ccccc1	0.995%	
CCN1CCN(c2cc(-c3ccc(F)cc3)c3c(n2)CCCCCC3)CC1	3.17% [at 19 µM]	
COc1nccnc1CC(C)C	8.2%	
C=CC(=O)OCCN(CC)CC	2.06%	
c1cc[nH]c1	8.31%	
CC(C)OC(=O)c1cc(C(=O)OC(C)C)cc([N+](=O)[O-])c1	4.57%	
CCC(C)c1ccccc1 (stereo not given)	-0.615%	
O=C1C=CC(=O)N1c1ccccc1		27.3 µM (active)
O=C(Oc1ccccc1)c1cccc(C(=O)Oc2ccccc2)c1	-5.21%	

SMILES	activity change, negative = cytotoxicity	Potency
CN(C)CCCN1c2ccccc2CCc2ccccc21	-34.1% [at 42.5 µM]	
CC(C)=C1CC[C@@H](C)CC1=O	2.02%	
CSc1ccc2c(c1)N(CCC1CCCCN1C)c1ccccc1S2 (stereo not given)		54.3 µM (active)
NCCCC(O)(P(=O)(O)O)P(=O)(O)O	-3.5% [at 42.5 µM]	
C[Si](C)(C)Cl	2.6%	
ClC/C=C\CCl	0.5%	
CC1CCCCC1	4.25%	
CC(=O)Oc1ccc(C2(c3ccc(OC(C)=O)cc3)C(=O)Nc3ccccc32)cc1	-3.12% [at 42.5 µM]	
Cc1ccc(O)cn1	1.42%	
Oc1ccc(-c2ccc(O)cc2)cc1	2.48%	
CN1CN(C)CN(C)C1	3.53%	
CC(C)CCOCCC(C)C	-6.4%	
CCc1cccc(C)c1	-0.519%	
Brc1ccccn1	0.0881%	
CC1=C(/C=C/C(C)=C/C=C/C(C)=C\C=O)C(C)(C)CCC1	-14.5%	
CCN(CC)CCNc1ccc(CO)c2sc3ccccc3c(=O)c12		7.5 µM (active)
COc1cc(C(C)C)c2c(c1)S(=O)(=O)N(COc1cc(=O)n3cccc(OCCN4CCCCC4)c3n1)C2=O	-19.6% [at 19 µM]	
O=C(O)CCn1c2c(c3ccccc31)C[C@H](NS(=O)(=O)c1ccc(F)cc1)CC2	-0.636% [at 42.5 µM]	
CCCCCCCCC(C)=O	-3.66%	
O=C(O)Cc1ccc(OCCNC[C@H](O)c2ccccc2)cc1	-2.19% [at 42.5 µM]	
